# Assay results as given in PubChem BioAssay AID893 (National Center for Advancing Translational Sciences (NCATS), 2007).
# Where “and” joins values, the source holds several entries; their conditions need not be identical. Equal values may be shown once. Screen size: about 75,000 compounds; about 5,700 (7.6%) were called active. Another 7% or so got no clear call; they are omitted. The call rests on the fitted dose curve; in most records, active means well fitted inhibition curve with a large enough effect; inconclusive means small, poorly fitted or top-dose-only effect; inactive means no such curve, though single readings can be large or run the other way. Shown is part of a subset that was picked to be rich in actives. A call without a number means that no potency is given here.
# Target: 3-hydroxyacyl-CoA dehydrogenase type-2 (Homo sapiens) (UniProt Q99714)
# Assay: qHTS Assay for Inhibitors of HSD17B4, hydroxysteroid (17-beta) dehydrogenase 4; further: nearly all actives have a fitted effect of over 70% in size
# Settings: recombinant HSD17B10, NADH fluorescence kinetic; series mostly up to 57.1 µM
# Source text: Assay Overview: NIH Molecular Libraries Screening Centers Network [MLSCN] NIH Chemical Genomics Center [NCGC] Structural Genomics Consortium [SGC] Grant number: None HADH2: Hydroxyacyl-Coenzyme A dehydrogenase, type II, was supplied by researchers at the Structural Genomics Consortium, Oxford University lab (PI Udo Oppermann). The mitochondrial enzyme 17-hydroxysteroid dehydrogenase type 10 (HSD17-10) previously classified as type II hydroxyacyl-CoA dehydrogenase (HADH2) catalyzes the NAD+ dependent oxidation of a variety of substrates including acyl-CoAs, androgens and neurosteroids as well as bile acids(Shafqat N, Marschall HU, Filling C, et al. Biochemical Journal. 2003;376(Pt 1):49-60). […] The enzyme was produced by E.coli fermentation as His-tagged recombinant for the purpose of X-ray structure determination, and had been mass-spectrometry characterized. Inhibition of HADH2 activity was screened by utilizing beta-hydroxybutyryl coenzyme A as an electron donor and NAD+ as an electron acceptor/cofactor. An increase in the fluorescence intensity due to conversion of NAD+ to NADH was used to measure the enzyme activity.
# Assay Protocol: Buffer: 100 mM Tris-HCl pH 9.0, containing 0.01 % Tween-20. Reagents/Controls: Buffer in columns 3 and 4 as negative control (no enzyme). Substrate/cofactor solution: 1 mM NAD+ and 90 uM beta-hydroxybutyryl coenzyme A (Sigma-Aldrich, St. Louis, MO) final concentrations dispensed throughout the plate. Enzyme: 20 nM HADH2 final concentration in columns 1, 2, 5-48. Column 1 is neutral (100% activity). Column 2 contained titration of apomorphine (Sigma-Aldrich, A 4393, PubChem CID 2215, top concentration 500 uM, then 1:2 dilution in duplicate) Assay Steps: Three uL of enzyme were dispensed to 1536-well Greiner black solid bottom plates. Compounds and controls (23 nL) were transferred via Kalypsys PinTool. The plates were incubated for 15 min at room temperature, and then 1 uL of substrate/cofactor solution was added to start the reaction. The plates were immediately transferred to and read every 30 seconds for 4 min on ViewLux High-throughput CCD imager (Perkin-Elmer) using 360 nm excitation and 450 nm emission fluorescence protocol. The fluorescence intensity difference between the last and the first time points was used to compute reaction progress.
# Potency means the concentration at half of the fitted maximal effect.
SMILES,Potency,"activity change, negative = inhibition"
CCN1C(=O)C(C(=O)NC(C)c2ccccc2)C2CC1(C)Oc1ccccc12 (configuration not stated),inactive,–
CCC1=C/C(=C\c2ccc3c(c2)OCO3)C(=O)S1,25.1 µM (active),–
Cn1c2c(c(=O)n(C)c1=O)C(c1ccc(O)cc1)Nc1ccccc1O2 (configuration not stated),inactive,–
O=C(Cl)c1ccccc1[N+](=O)[O-],inactive,–
O=C1c2ccccc2-c2ncnc3c(N4CCOCC4)cc(N4CCOCC4)c1c23,inactive,–
CSCC[C@H](NC(=O)NCCc1ccc(F)cc1)C(=O)O,inactive,–
COc1ccccc1N1CCN(CCN2C(=O)c3ccccc3C(C)(C)C2=O)CC1,inactive,–
CC(=O)OCC(=O)[C@@]1(O)CCC2C3CCC4=CC(=O)CC[C@]4(C)C3C(=O)C[C@]21C (some centres not stated),inactive,–
CC1(C)C(=O)C2(CCCCC2)C(=O)OC1c1cccs1 (configuration not stated),inactive,–
CCCCCNC(=O)Cc1ccc(OC)cc1,inactive,–
CC(=O)NC1=NC(=O)CS1,inactive,–
CC(=O)NCCc1ccc(S(=O)(=O)N(C)C2CCS(=O)(=O)C2)cc1 (configuration not stated),inactive,–
CCC/C(O)=C1\C(=O)CC(C)(C)CC1=Nc1ccccc1OC,inactive,–
Cn1cccc1C(=O)Nc1nccs1,inactive,–
O=C(O)C1=CCCN(CCON=C(c2ccccc2)c2ccccc2)C1,inactive,–
c1ccc(-n2ncc(-c3nn[nH]n3)n2)cc1,31.6 µM (active),–
CNc1nc(-c2ccccc2OC)nc2ccccc12,inactive,–
Oc1ccc2c(c1)OCC1c3cc4c(cc3OC21)OCO4 (configuration not stated),inactive,–
Cc1cccc(NC(=O)c2ccc3ccccc3n2)n1,inactive,–
CC(=O)N1CCN(CCN=CC2=C(O)CC(C)(C)CC2=O)CC1,inactive,–
O=c1[nH]nc(Cc2ccccn2)c2ccccc12,inactive,–
CO[C@H]1COC(=O)[C@@H](OCc2ccccc2)/C=C\[C@H](C)[C@@H](OC)COC(=O)[C@H](OCc2ccccc2)/C=C\[C@@H]1C,–,-0.999% [at 11.4 µM] (inactive)
CC1CCCCC1NC(=O)CSc1nnc(N)s1 (configuration not stated),inactive,–
CN1CCCc2cc(C#N)c(=O)[nH]c21,15.8 µM (active),–
CC(C(=O)O)N1C(=O)c2cccc3cccc1c23 (configuration not stated),inactive,–
COc1cc(-c2nn3c(-c4cccc(C)c4)nnc3s2)cc(OC)c1OC,inactive,–

SMILES,Potency,"activity change, negative = inhibition"
CN1CC(=O)N=C1N,inactive,–
O=C(OCC(COC(=O)c1ccccc1)(COC(=O)c1ccccc1)COC(=O)c1ccccc1)c1ccccc1,inactive,–
O=C(C1CCN(CC2CCCCC2)CC1)N1CCCC1,inactive,–
CCOC(=O)N1CCC(NC(=O)c2cnn3ccccc23)CC1,31.6 µM (active),–
COc1ccc(N)c(C)c1,inactive,–
Cc1c(C(=O)NCCN2CCOCC2)sc2nc(-c3ccc(F)cc3)cn12,inactive,–
Cc1cc(C)nc(N2CCN(c3ncnc4c3oc3ccccc34)CC2)n1,inactive,–
COC1[C@H](OC(N)=O)C(O)[C@H](Oc2ccc3c(O)c(NC(=O)c4ccc(O)c(CC=C(C)C)c4)c(=O)oc3c2C)OC1(C)C (some centres not stated),inactive,–
CCOC(=O)c1c(NC(=O)c2ccc(Br)o2)sc2c1CCCC2,25.1 µM (active),–
FC(F)(F)c1cc(-c2ccco2)nc(N2CCOCC2)n1,inactive,–
Cc1nc(Nc2ccc3c(c2)OCCO3)c2nnn(Cc3ccccc3Cl)c2n1,31.6 µM (active),–
CCCS(=O)(=O)N1CCN(C(=O)c2cccs2)CC1,inactive,–
O=C(Nc1cccc(F)c1)N1CC2(CCN(C(=O)c3cnccn3)CC2)C1,inactive,–
Cc1ccc(-c2cc(C(F)(F)F)n3nc(C(=O)N4CCCC4)cc3n2)cc1,20 µM (active),–
CC(C)CCNC(=O)CCNS(=O)(=O)c1ccc(Cl)cc1,inactive,–
O=C(c1ccco1)N1CCN(c2cccc(Cl)c2)CC1,inactive,–
COC(CCN(C)C)(c1ccccc1)c1ccccc1,inactive,–
COc1ccc(N2C(=O)CCC(C(=O)Nc3ccccn3)C2c2ccc(OC)c(OC)c2)cc1 (configuration not stated),inactive,–
O=C(Nc1cccc(OCC(=O)N2CCOCC2)c1)C1CCCCC1,inactive,–
c1cncc(CNc2ccnc(-c3ccc4c(c3)OCO4)n2)c1,20 µM (active),–
CCCCc1c(O)nc2n(c1=O)CCS2,inactive,–
Cc1ccc2c(c1)c1ncn(CCC3=CCCCC3)c(=O)c1n2C,31.6 µM (active),–
Cc1nc2cnc(N3CCNCC3)nc2n(CCc2ccccc2)c1=O,25.1 µM (active),–
COC(=O)[C@@]1(Cc2ccc(OC)cc2)[C@H]2c3cc(C(=O)N4CCCC4)n(Cc4ccc(OC(F)(F)F)cc4)c3C[C@H]2CN1C(=O)c1ccccc1,inactive,–
O=C(Cn1nnc(-c2ccccc2)n1)NCc1ccc2c(c1)OCO2,inactive,–
O=C1CC2(CCCCC2)Oc2ccc(OCC(=O)N3CCOCC3)cc21,31.6 µM (active),–

SMILES,Potency,"activity change, negative = inhibition"
COC(=O)N1CCC2(CCCN(c3ccncc3)C2)CC1,inactive,–
CCOC(=O)c1cc(C)sc1NC(=O)C1CCC1,inactive,–
CCn1c(=N)c(C(=O)NCCCOC)cc2c(=O)n3cccc(C)c3nc21,31.6 µM (active),–
CCCc1nc2ccccc2c(=O)n1NC(=O)c1c(O)c2ccccc2[nH]c1=O,inactive,–
Cc1sc2c(c1C)c(=O)n(-c1ccccc1)c1nncn21,inactive,–
CCOc1ccccc1NC(=O)C1CCC(CNc2c(N3CCOCC3)c(=O)c2=O)CC1 (configuration not stated),inactive,–
O=C(COC(=O)c1ccccc1C(=O)c1ccccc1)c1ccco1,inactive,–
Cc1ccccc1OCCC(=O)Nc1c(C)n(C)n(-c2ccccc2)c1=O,inactive,–
Fc1ccc2nc(Nc3nc4c(s3)CCCC4)sc2c1,25.1 µM (active),–
COc1cccc(Nc2nnc(SCC(=O)N3CC(C)OC(C)C3)s2)c1 (configuration not stated),inactive,–
CCSc1nc(C)nc2c1oc1ccccc12,inactive,–
CCOC(=O)N1CCN(C(=O)c2cc3c(-c4ccc(Cl)cc4)nn(C)c3s2)CC1,inactive,–
COC(=O)[C@@H]1C[C@@]2(O)[C@H](O)[C@H](O)[C@H](O)C[C@H]2N1CC1CCCCC1,inactive,–
O=C(OCCN1CCOCC1)C1(c2ccccc2)CCCCC1,inactive,–
O=C(NCc1ccccc1)[C@H]1C[C@@H]1[C@H](NP(=O)(c1ccccc1)c1ccccc1)c1ccccc1,inactive,–
CC(=O)Oc1c2c(c3c(c1CC=C(C)C)O[C@@]14C(=CC5CC1C(C)(C)OC4(C/C=C(\C)C(=O)O)C5=O)C3=O)OC(C)(CCC=C(C)C)C=C2 (some centres not stated),20 µM (active),–
COc1ccc(Br)c2c1C[C@H](C(=O)O)CC2,–,7.09% [at 11.4 µM] (inactive)
CCn1c(SCC(=O)Nc2nc3ccc(OC)cc3s2)nnc1-c1ccoc1C,inactive,–
COC(=O)[C@@H]1CC[C@H](C)[C@@H](c2ccc(C)cc2)N1C(=O)c1ccc(/C=N\O[C@@H](C)c2cn([C@H](CO)Cc3ccccc3)nn2)cc1,–,-0.702% [at 11.4 µM] (inactive) and -3.31% [at 11.4 µM] (inactive)
CCN(CC)CCCCn1c(-c2ccccc2)nc2c(N3CCOCC3)nc(C)nc21,20 µM (active),–
CCC(=O)N(Cc1cc2cc(OC)ccc2[nH]c1=O)c1ccccc1C,25.1 µM (active),–
CC(C)=CCC/C(C)=C/CO/N=C1/C[C@@H](O)[C@@H](O)[C@@H]2[C@@H]3C(=O)N(C(C)(C)C)C(=O)[C@H]3CC[C@H]12,–,0.507% [at 11.4 µM] (inactive)
Cc1ccc(F)cc1NC(=O)c1cccc(N(C)C)c1,inactive,–
COc1c(C)c2c(c(O)c1C/C=C(\C)CCC(=O)O)C(=O)OC2,12.6 µM (active) and 25.1 µM (active),–
O=C(c1ccco1)N1CCN=C1SCc1cccc(Cl)c1,inactive,–
COc1ccc(OC)c(CNC(=O)CCc2nc(-c3cccs3)no2)c1,inactive,–

SMILES,Potency,"activity change, negative = inhibition"
COc1ccc(-c2noc(COc3ccc(Cl)c(C)c3)n2)cc1,inactive,–
COc1ccc(C2C(C(=O)Nc3ccccc3OC)=C(C)Nc3nnnn32)c(OC)c1 (configuration not stated),inactive,–
CC1CCCN(C(=O)c2ccc3c(c2)C(=O)N(CCC2=CCCCC2)C3=O)C1 (configuration not stated),inactive,–
COc1nc(NCc2ccc(Cl)cc2)nc(OC)n1,inactive,–
CCc1c(C)sc(NC(=O)c2ccc(Br)o2)c1C(=O)OC,31.6 µM (active),–
O=C1Nc2c(Br)cc(Br)cc2C1(O)N1CCOCC1 (configuration not stated),inactive,–
CCCCn1c(SCC(=O)N2CCC(C(=O)OCC)CC2)nc2cc(S(N)(=O)=O)ccc21,inactive,–
CSc1ccc(Cl)c(C(=O)OCC(=O)N2CC(C)OC(C)C2)c1 (configuration not stated),inactive,–
Cn1c(=O)n(C)c2cc(CNc3ccc(N4CCOCC4)c(C(=O)O)c3)ccc21,25.1 µM (active),–
CCN(CC)C(=O)c1sc(NC(=O)c2ccco2)c(C#N)c1C,inactive,–
O=C(O)c1c(Br)c(Br)c(Br)c(Br)c1C1c2ccc(O)cc2Oc2cc(O)ccc21,0.794 µM (active),–
COc1cc(NC(=O)N2CCOCC2)cc(OC)c1,inactive,–
Cc1c(CN2CCC(C)CC2)c(=O)n(-c2ccccc2)n1C,inactive,–
CC1=C(C(=O)OCc2ccccc2)C(c2ccc(C(F)(F)F)cc2)NC(=O)N1CCCCCC(=O)O (configuration not stated),inactive,–
CC(C)(C)[Si](OCC[C@@H]1C[C@@]1(C)[C@@H](NP(=O)(c1ccccc1)c1ccccc1)c1ccccc1)(c1ccccc1)c1ccccc1,inactive,–
COCCn1c(C)cc(C(=O)CSc2ncnc3sc4c(c23)CCC4)c1C,inactive,–
COc1cccc(-c2cc(NCCc3c[nH]c4ccc(OC)cc34)ncn2)c1,inactive,–
CC(C)[C@@H](OCc1ccccc1)[C@H](C)/C=N\OC[C@@H](C)[C@H](OCc1ccccc1)C(C)C,–,2.53% [at 11.4 µM] (inactive)
CCCOC(=O)Nc1sc2c(c1C(=O)OCC)CCC2,inactive,–
CCCCN(C)C(=O)C1CCN(Cc2ccccn2)CC1,inactive,–
CCOc1ccc2nc(SC(CC)C(=O)Nc3cc(C)on3)sc2c1 (configuration not stated),inactive,–
C=CCn1c(SCc2cc(C(=O)OC)c(C)o2)nnc1-c1ccncc1,inactive,–
Cn1c2c(c(=O)n(C)c1=O)C1c3ccccc3OCC1C(C)(C)O2 (configuration not stated),inactive,–
CCC(=O)Nc1ccc2c(c1)nc(CCN1CCN(C)CC1)n2C,inactive,–
